Records with an inconclusive call do not appear. Activity calls are given as the source filed them. Unless noted, calls come from the whole dose curve; as a rule, active = well fitted curve in the direction sought with a large enough effect; inconclusive = small, poorly fitted or top-dose-only effect, or another doubt; inactive = no such curve, though single readings can be large; an effect the other way counts as inactive or inconclusive.
Key:
[1] = qHTS for Inhibitors of Cell Surface uPA Generation: Validation Assay (AID 493164);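 note: RAW 264.7 macrophage cells exposed to compound for 18 h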
In short: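 ATP-Lite luminescence read-out: ATP remains high when uPA activity-dependent LF translocation into the cytoplasm is blocked. RAW 264.7 cells, 18 h compound exposure at 37 C; 7-point titration, 2.45 nM to 38.3 uM final.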

[2] = target: Galactokinase (Homo sapiens) (UniProt P51570); test: qHTS Validation Assay for Inhibitors of Human Galactokinase (GALK) (AID 493189)
Sequence of Galactokinase (Homo sapiens) (P51570 whole entry, looked up): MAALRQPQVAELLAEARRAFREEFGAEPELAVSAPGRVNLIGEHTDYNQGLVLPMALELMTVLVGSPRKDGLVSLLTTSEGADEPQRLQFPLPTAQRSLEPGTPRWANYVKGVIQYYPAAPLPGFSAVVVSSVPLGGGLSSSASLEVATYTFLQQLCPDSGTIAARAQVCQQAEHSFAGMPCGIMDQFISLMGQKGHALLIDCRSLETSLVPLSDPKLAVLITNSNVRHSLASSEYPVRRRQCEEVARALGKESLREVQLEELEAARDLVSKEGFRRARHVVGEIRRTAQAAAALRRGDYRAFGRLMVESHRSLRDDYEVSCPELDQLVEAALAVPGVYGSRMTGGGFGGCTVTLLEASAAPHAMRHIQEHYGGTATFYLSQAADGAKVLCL
In short: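 GALK (5 nM) with 35 uM ATP and 100 uM galactose in HEPES pH8.0, MgCl2, NaCl, DTT, BSA; 1 h at room temperature. Residual ATP read by Kinase-Glo Plus luminescence after 10 min.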

[3] = Validation screen for small molecules that induce DNA re-replication in SW480 colon adenocarcinoma cells (AID 504364)
In short: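 Image-based DNA content read-out: Hoechst stain 40 min, total nuclear fluorescence intensity (ex 405 nm, em 500-530 nm) after 48 h compound exposure of 250 SW480 cells/well at 37 C, 5% CO2, versus DMSO vehicle.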

[4] = target: Peptidyl-prolyl cis-trans isomerase NIMA-interacting 1 (Homo sapiens) (UniProt Q13526); test: qHTS Validation Assay to Find Inhibitors of Pin1 (AID 504536; active = well fitted inhibition curve with a large enough effect in the polarisation, with a control signal flat, not every such curve was filed as active; the % refers to the polarisation)
Sequence of Peptidyl-prolyl cis-trans isomerase NIMA-interacting 1 (Homo sapiens) (Q13526 whole entry, looked up): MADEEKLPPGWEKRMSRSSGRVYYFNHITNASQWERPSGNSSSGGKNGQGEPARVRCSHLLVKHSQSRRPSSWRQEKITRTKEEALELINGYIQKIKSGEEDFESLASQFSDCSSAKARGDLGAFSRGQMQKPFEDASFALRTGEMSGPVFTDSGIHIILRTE
In short: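 Fluorescence polarization competition: compounds (titration) displace HiFluor-488-labeled Pin1-1b peptide from Pin1 (0.3 uM final) in pH 7.5 HEPES buffer with DTT, 10 min at room temperature; %Activity normalized to no-enzyme wells, curves fitted.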

[5] = target: Phosphoglycerate kinase, glycosomal (Trypanosoma brucei brucei) (UniProt P07378); test: qHTS Validation Assay to Find Inhibitors of Phosphoglycerate Kinase (AID 504547)
Sequence of Phosphoglycerate kinase, glycosomal (Trypanosoma brucei brucei) (P07378 whole entry, looked up): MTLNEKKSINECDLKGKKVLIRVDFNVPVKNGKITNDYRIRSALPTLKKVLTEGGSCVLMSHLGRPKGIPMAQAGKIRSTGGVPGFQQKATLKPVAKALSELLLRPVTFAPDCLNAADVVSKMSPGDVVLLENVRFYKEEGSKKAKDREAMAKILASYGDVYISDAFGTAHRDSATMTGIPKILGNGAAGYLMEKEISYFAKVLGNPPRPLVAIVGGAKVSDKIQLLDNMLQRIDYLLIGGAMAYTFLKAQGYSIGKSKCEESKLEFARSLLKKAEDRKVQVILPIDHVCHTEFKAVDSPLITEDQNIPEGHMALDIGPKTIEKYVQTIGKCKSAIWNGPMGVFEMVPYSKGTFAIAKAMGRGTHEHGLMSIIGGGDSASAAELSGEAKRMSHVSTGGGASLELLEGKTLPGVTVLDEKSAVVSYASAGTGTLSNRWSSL
In short: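 Compounds are pinned into the substrate/PGK mixture, and GAPDH (100nM final) is added to start the reaction by producing 1,3-BPG. After 60 minutes at room temperature, Kinase-Glo Plus is added and luminescence is measured 10 minutes later.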

[6] = target: phosphoglycerate mutase (Leishmania major) (UniProt Q4Q090); test: qHTS Validation Assay to Find Inhibitors of Phosphoglycerate Mutase (AID 504548);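 note: end-point luminescence from Kinase-GloPlus after the PGAM reaction; series mostly up to about 58 µM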
Sequence of phosphoglycerate mutase (Leishmania major) (Q4Q090 1-553): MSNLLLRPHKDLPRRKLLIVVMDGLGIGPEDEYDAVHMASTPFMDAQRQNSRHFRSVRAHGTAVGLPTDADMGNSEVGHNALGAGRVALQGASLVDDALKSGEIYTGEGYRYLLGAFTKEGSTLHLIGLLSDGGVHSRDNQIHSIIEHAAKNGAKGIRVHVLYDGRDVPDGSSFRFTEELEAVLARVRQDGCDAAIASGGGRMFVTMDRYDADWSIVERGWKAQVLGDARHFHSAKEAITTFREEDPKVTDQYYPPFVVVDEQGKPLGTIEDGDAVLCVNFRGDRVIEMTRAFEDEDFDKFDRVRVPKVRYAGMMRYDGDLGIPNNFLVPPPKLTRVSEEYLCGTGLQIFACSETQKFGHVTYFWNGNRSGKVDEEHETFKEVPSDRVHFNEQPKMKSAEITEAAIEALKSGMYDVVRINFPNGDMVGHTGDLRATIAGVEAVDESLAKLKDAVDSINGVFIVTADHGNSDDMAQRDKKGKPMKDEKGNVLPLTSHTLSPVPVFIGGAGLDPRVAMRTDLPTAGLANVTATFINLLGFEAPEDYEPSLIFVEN
In short: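 L. major PGAM (1.25nM final) was added to substrate buffer and pinned compound, incubated 45 minutes at room temperature, then Kinase-GloPlus added; luminescence read after 10 minutes. Buffer: 100 mM TEA pH 7.6, 5 mM MgCl2, 0.01% Tween-20.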

[7] = Inducers of the Endoplasmic Reticulum Stress Response (ERSR) in human glioma: Validation (AID 504836)
In short: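 Stably transfected U87-MG glioma cells carrying a GRP78-based luciferase sensor; 16 h compound incubation. Luminescence end-point read 10 min after Bright-Glo addition at room temperature.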

[8] = target: Ubiquitin carboxyl-terminal hydrolase 1 (Homo sapiens) (UniProt O94782); test: Inhibitors of USP1/UAF1: Pilot qHTS (AID 504865);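 note: rhodamine fluorescence freed from ubiquitin-rhodamine substrate followed over time; top concentration of the series differs between compounds; nearly all actives have a fitted effect of over 35% in size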
In short: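 USP1/UAF1 complex (1nM) preincubated with compound 15 min at room temperature, then Ub-Rho substrate (150nM final) added. Fluorescence read kinetically at 480/540 nm, 6 reads every 60 seconds. Buffer: 50mM HEPES pH 7.8, 0.5mM EDTA, 0.1 mg/ml BSA, 1mM TCEP, 0.01% Tween-20.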

[9] = qHTS for Inhibitors of ATXN expression: Validation of Cytotoxic Assay (AID 588349)
In short: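 Cytotoxicity counter-screen: ATP-based luminescent viability (CellTiter Glo) after 72 hr exposure of HEK293 cells to a compound titration at 37 degrees C.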

[10] = qHTS for Inhibitors of ATXN expression: Validation (AID 588378); note: series mostly up to about 57 µM; nearly all actives have a fitted effect of over 75% in size
In short: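 Luminescence from an ATXN2-FFLuc reporter in HEK293 cells served as read-out after 24 h compound treatment at 37 degrees C; CellTiter-Fluor fluorescence was recorded first to assess viability.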

[11] = target: Voltage-gated inwardly rectifying potassium channel KCNH2 (Homo sapiens) (UniProt Q12809); test: qHTS Assay for Small Molecule Inhibitors of the Human hERG Channel Activity (AID 588834);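 note: top concentration of the series differs between compounds; lower thallium flux fluorescence means stronger hERG block; nearly all actives have a fitted effect of over 50% in size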
Sequence of Voltage-gated inwardly rectifying potassium channel KCNH2 (Homo sapiens) (Q12809 whole entry, looked up): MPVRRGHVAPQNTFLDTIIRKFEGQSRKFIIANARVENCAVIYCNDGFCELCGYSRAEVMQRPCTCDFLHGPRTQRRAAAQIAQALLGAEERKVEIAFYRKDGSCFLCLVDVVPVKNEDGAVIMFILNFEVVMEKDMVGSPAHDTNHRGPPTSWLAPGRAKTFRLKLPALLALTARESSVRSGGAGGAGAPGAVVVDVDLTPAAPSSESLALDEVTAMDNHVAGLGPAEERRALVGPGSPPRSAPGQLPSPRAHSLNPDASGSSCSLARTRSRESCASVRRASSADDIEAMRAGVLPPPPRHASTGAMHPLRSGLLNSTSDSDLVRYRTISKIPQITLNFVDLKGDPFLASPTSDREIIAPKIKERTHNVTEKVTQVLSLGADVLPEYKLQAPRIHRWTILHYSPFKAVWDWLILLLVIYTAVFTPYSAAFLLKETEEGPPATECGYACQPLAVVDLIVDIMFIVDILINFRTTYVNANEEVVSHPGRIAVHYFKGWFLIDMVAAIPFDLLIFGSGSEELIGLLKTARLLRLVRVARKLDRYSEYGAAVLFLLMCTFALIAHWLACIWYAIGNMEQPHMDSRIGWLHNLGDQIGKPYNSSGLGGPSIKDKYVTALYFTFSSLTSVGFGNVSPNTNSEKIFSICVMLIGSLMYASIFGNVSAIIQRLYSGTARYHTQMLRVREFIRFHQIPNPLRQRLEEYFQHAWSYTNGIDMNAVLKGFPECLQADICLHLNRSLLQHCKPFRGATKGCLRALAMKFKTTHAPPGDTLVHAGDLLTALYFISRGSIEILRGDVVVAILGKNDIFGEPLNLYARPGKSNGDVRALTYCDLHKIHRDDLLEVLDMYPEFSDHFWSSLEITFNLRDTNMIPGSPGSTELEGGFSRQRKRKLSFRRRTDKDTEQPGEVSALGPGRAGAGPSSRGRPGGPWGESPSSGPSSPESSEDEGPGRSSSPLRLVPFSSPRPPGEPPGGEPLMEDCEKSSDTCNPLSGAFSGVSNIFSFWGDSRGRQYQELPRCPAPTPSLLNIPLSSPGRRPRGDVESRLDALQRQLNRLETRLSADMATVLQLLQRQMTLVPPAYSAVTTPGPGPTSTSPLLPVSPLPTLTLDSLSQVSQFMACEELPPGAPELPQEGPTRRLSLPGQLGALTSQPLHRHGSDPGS
In short: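 In hERG-transduced U2OS cells, dye-loaded for 1 hr at room temperature in dark, test compounds incubated 10 min at 37 °C before thallium stimulation. AC50 values derived by Hill modelling of concentration-response.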

[12] = target: Glutaminase kidney isoform, mitochondrial (Homo sapiens) (UniProt O94925); test: qHTS for Inhibitors of Glutaminase (GLS): LOPAC Validation (AID 624146);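 note: glutamate product detected by oxidase and peroxidase coupled Amplex red fluorescence gain; series mostly up to about 46 µM; nearly all actives have a fitted effect of over 60% in size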
Sequence of Glutaminase kidney isoform, mitochondrial (Homo sapiens) (O94925 whole entry, looked up, canonical isoform): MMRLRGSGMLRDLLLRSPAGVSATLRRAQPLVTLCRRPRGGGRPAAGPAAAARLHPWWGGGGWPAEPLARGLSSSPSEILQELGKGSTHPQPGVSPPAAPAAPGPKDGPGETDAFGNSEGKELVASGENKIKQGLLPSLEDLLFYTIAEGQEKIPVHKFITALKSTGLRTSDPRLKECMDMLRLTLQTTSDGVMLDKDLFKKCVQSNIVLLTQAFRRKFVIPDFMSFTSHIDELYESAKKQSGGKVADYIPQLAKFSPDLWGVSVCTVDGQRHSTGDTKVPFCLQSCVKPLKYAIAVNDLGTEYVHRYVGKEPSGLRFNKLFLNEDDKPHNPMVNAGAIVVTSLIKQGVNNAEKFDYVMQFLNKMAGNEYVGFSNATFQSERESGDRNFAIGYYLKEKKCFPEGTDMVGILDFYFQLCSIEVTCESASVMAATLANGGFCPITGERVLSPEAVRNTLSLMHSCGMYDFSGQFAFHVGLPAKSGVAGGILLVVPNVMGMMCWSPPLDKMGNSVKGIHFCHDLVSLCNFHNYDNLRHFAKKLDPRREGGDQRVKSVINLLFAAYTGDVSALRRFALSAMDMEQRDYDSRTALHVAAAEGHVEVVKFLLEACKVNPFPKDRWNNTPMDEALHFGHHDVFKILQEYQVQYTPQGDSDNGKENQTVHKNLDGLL
In short: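 hKGA; 45 mM KH2PO4 pH 8.2 + 0.02% Tween-20; cpd via pin tool; 1 mM Gln soln; GluOx/HRP/Amplex Red; RT 30 min; fluor. t0 & final.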

[13] = qHTS of Trypanosoma Brucei Inhibitors: LOPAC Validation (AID 624147)
In short: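 T. brucei PYK with substrate was exposed to pin-transferred compounds across a concentration series, then started with 130 uM ADP (final). After 45 min at room temperature, Kinase-Glo Plus luminescence was read, normalized and curve-fitted.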

[14] = target: Glucagon-like peptide 1 receptor (Homo sapiens) (UniProt P43220); test: qHTS of GLP-1 Receptor Agonists: LOPAC Validation (AID 624148);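 note: higher luminescence signal means agonism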
Sequence of Glucagon-like peptide 1 receptor (Homo sapiens) (P43220 whole entry, looked up): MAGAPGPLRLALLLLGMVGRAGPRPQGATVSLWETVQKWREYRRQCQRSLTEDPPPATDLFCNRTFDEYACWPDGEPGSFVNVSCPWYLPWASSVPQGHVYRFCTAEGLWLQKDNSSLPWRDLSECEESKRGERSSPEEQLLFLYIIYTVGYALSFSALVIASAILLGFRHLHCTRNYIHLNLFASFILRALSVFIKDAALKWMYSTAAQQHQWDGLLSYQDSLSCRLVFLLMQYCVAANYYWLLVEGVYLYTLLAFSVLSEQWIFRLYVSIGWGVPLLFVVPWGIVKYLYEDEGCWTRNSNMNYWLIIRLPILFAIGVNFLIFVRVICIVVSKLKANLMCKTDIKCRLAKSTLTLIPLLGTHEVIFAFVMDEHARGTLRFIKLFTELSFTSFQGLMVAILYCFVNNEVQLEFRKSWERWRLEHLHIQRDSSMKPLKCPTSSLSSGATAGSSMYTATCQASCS
In short: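 HEK293 cells stably co-expressing GLP-1R and a cAMP-responsive luciferase reporter, plated 12 hours before compound, then incubated 4-6 hr at 37 deg C. Luminescence read 12 min after detection reagent.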

[15] = qHTS of Nrf2 Activators: LOPAC Validation (AID 624149)
In short: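 Luciferase signal from ARE activation, read with Steady-Glo after 30 min at room temperature. Compounds were pin-transferred onto AREc32_Fluc cells (1000/well, OPTI-MEM/5% FBS, seeded overnight) and left 24 hr at 37 deg C.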

[16] = HTS Assay for Allosteric Antagonists of the Human D2 Dopamine Receptor: Hit Validation in HTRF (AID 624455);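 note: stable D1 dopamine receptor cell line scored for blocking the D1 response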
In short: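 Inhibition of the D1-mediated response was measured by HTRF. Cells used were a line stably expressing the D1 dopamine receptor.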

[17] = target: Arylsulfatase A (Homo sapiens) (UniProt P15289); test: qHTS screen for enhancers of Arylsulfatase A (ASA1): LOPAC Validation Assay (AID 720538)
Sequence of Arylsulfatase A (Homo sapiens) (P15289 whole entry, looked up): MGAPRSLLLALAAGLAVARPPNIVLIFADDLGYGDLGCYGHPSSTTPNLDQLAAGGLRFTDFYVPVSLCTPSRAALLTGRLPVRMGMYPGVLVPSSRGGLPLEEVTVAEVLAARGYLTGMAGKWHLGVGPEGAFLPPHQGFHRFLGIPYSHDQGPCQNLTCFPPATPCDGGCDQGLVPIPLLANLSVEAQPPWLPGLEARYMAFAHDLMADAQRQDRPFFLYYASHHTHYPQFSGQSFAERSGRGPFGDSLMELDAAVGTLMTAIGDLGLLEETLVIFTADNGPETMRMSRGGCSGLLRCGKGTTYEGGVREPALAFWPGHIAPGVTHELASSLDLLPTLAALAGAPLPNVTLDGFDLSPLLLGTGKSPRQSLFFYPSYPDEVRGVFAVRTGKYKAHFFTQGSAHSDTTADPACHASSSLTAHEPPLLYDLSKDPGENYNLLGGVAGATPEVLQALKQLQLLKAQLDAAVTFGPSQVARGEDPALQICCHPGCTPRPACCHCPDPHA
In short: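 SV40-transformed skin fibroblasts from an MLD patient (ASA-I179S) were treated with compounds for 48h at 37 degree C, then lysed with 0.5mM pNCS final substrate for 14h at room temperature; NaOH stop, fluorescence read (Ex=525 nm; Em=598 nm).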

[18] = qHTS for compounds that reverse cellular toxicity of Amyloid beta (A-beta) peptide in yeast: LOPAC Validation Assay (AID 720559)
In short: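 Yeast cells expressing toxic A-beta were combined with pinned compounds in growth medium and incubated 48 hr at 30 C. Growth was read as absorbance at 600 nm and normalized to DMSO and to an equimolar FeCl3/clioquinol positive control.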

Measured: Potency

O=[N+]([O-])c1ccc(O[C@@H]2O[C@H](CO)[C@@H](O)[C@H](O)[C@H]2F)c([N+](=O)[O-])c1
inactive: all assays above

Reference: PubChem BioAssay (NCATS)
